{"source": "paper PMC5540273", "about": "(PLoS ONE, 2017);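 note: KINOMEscan kinase panel screen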"}
{"system": "T1, ARK5", "T1 construct": "gene NUAK1", "conditions": "concentration: 1 μM, replicates: in singlicate; n = 1", "units": {"%Inh": "%"}}
{"molecule": "CSc1cccc2c(-c3ccncn3)c(-c3ccc(F)cc3)nn12", "note": "[GW514786]", "%Inh": 12}
{"molecule": "Cn1cc(-c2[nH]c3cc(NC(=O)[C@H](N)C4CCCCC4)cc4c3c2C=NNC4=O)cn1", "%Inh": 92.2}
{"molecule": "COc1ccc(CNC(=O)NC2CCN(c3ccnc(Nc4ccc(F)cc4)n3)CC2)cc1", "note": "[GSK1379788]", "%Inh": 5}
{"molecule": "COc1cccc(NC(=O)NC2CCN(c3ccnc(Nc4cc(OC)c(OC)c(OC)c4)n3)C2)c1", "note": "(stereo not shown) [GSK1379763]", "%Inh": 18}
{"molecule": "O=C(Nc1n[nH]c2nc(-c3ccc(O)cc3)ccc12)C1CC1", "note": "[SB-710363]", "%Inh": 0}
{"molecule": "CN1CCN(CCCNc2nccc(-c3c(-c4ccc(F)cc4)nn4cc(C(F)(F)F)ccc34)n2)CC1", "note": "[GW621581]", "%Inh": 21}
{"molecule": "c1ccc(-c2n[nH]cc2Nc2ccnc3ccccc23)nc1", "note": "[GW694077]", "%Inh": 0}
{"molecule": "CCc1ccc(-c2ccc3c(c2)-c2c(cnn2C)S(=O)(=O)N3C)cc1", "%Inh": 0}
{"molecule": "NCCCC(NC(=O)c1cc(Br)c(-c2ccnc3[nH]ccc23)s1)c1ccccc1.O=C(O)C(F)(F)F.O=C(O)C(F)(F)F", "note": "(stereo not shown) [GSK1287544]", "%Inh": 54}
{"molecule": "Nc1ncc(-c2cccnc2)c2scc(-c3ccc4c(c3)CCN4C(=O)Cc3ccccc3)c12", "note": "[GSK683281]", "%Inh": 32}
{"molecule": "Cl.c1ccc(-c2ccc3c(Nc4ccc5[nH]ncc5c4)ccnc3c2)nc1", "note": "[GW440137]", "%Inh": 11}
{"molecule": "Cc1ccc(C)c(NC(=O)NC2CCN(c3ccnc(Nc4ccc(F)cc4)n3)C2)c1", "note": "(stereo not shown) [GSK1379720]", "%Inh": 0}
{"molecule": "COc1cc(Nc2nccc(-c3c(-c4cccc(NC(=O)c5c(F)cccc5F)c4)nn4ccccc34)n2)cc(OC)c1OC", "note": "[GSK323521]", "%Inh": 8}
